Assay outcomes as filed in PubChem.
Only a selection was taken, and hits are over-represented in it overall.
APEX1 inh = qHTS Assay for Inhibitors of the Human Apurinic/apyrimidinic Endonuclease 1 (APE1). recombinant APE1, TAMRA/BHQ-2 abasic DNA cleavage fluorescence. Potency, µM (top dose mostly 65.8 µM), hits mostly inhibitors. 0.35% of 350,000 active; further: nearly all actives have a fitted effect of over 55% in size
Target sequence (P27695 whole entry, looked up): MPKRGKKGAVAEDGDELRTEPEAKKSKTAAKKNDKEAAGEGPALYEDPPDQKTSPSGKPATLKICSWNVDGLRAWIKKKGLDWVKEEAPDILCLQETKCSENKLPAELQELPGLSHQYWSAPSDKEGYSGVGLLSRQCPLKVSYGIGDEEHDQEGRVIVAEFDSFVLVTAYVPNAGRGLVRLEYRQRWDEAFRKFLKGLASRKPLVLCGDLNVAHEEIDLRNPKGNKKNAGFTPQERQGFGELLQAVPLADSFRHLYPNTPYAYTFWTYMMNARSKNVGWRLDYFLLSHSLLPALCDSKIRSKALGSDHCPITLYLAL
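Kinetic fluorescence read (525 ex/598 em nm, three reads 60 s apart) of AP-site incision; signal = third minus first read. Enzyme 0.75 nM, dual-labelled THF duplex 50 nM, compound preincubation 15 min RT.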
L3MBTL1 block = qHTS Assay for the Inhibitors of L3MBTL1. AlphaScreen L3MBTL1–H3K9me1 peptide binding. Potency, µM (top dose mostly 57.1 µM), usual class: inhibitors. Lethal(3)malignant brain tumor-like protein 1 (Homo sapiens), Q9Y468. AID 485360, 2010. 0.66% of 230,000 active; further: nearly all actives have a fitted effect of over 60% in size
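Displacement of a biotinylated histone H3(1-15) peptide monomethylated at Lys9 (75 nM) from L3MBTL1 (50 nM) was measured by AlphaScreen after a 30 min room-temperature compound incubation; cefsulodin titration served as intraplate control.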
BLM inh = qHTS Assay for Inhibitors of Bloom's syndrome helicase (BLM); RecQ-like DNA helicase BLM (Homo sapiens), P54132; recombinant BLM DNA unwinding, fluorescence dequenching; Potency, µM (doses to about 56.1 µM), hits mostly inhibitors; 0.2% of 350,000 active; AID 2528, 2010; further: nearly all actives have a fitted effect of over 35% in size
KDM4E inh = qHTS Assay for Inhibitors of Human Jumonji Domain Containing 2E (JMJD2E). JMJD2E catalytic domain, FDH-coupled NADH fluorescence (FDH is formaldehyde dehydrogenase). 1.6% of 230,000 active. Lysine-specific demethylase 4E (Homo sapiens), B2RXH2. Potency, µM (series often up to 57.1 µM), most hits filed as inhibitors; active means well fitted inhibition curve with a large enough effect, not every such curve was filed as active; inconclusive means small, poorly fitted or top-dose-only effect, or another doubt; inactive means no such curve, though single readings can be large or run the other way; further: nearly all actives have a fitted effect of over 50% in size
GoLoco inh red = qHTS Assay for Inhibitors of RGS12 GoLoco Motif Activity (Red Fluorophore). Guanine nucleotide-binding protein G(i) subunit alpha-1 (Homo sapiens), P63096. Gai1:RGS12 GoLoco peptide FP, rhodamine, 10 min. Potency, µM (series often up to 61.6 µM), actives largely listed as inhibitors. 0.44% of 230,000 active; active means well fitted inhibition curve with a large enough effect, not every such curve was filed as active; inactive means no such curve, though single readings can be large or run the other way; further: nearly all actives have a fitted effect of over 30% in size
RECQ1 helicase = qHTS Assay for Inhibitors of RecQ-Like Dna Helicase 1 (RECQ1) | ATP-dependent DNA helicase Q1 (Homo sapiens), P46063 | RECQ1 DNA unwinding, red fluorescence kinetic read | Potency, µM (highest dose often 57.3 µM), most hits filed as inhibitors | 0.54% of 240,000 active | AID 2549, 2010; further: nearly all actives have a fitted effect of over 30% in size
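RECQ1T1 50 nM; forked duplex (20 bp + 30-nt ss tails) 200 nM, ATP 2 mM final; pH 8.0, 2 mM MgCl2, 2.5 ug/ml poly(dI-dC); 15 min compound preincubation; discontinuous kinetic read over 2 h at RT.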
Each line names hits and unclear results; the compound was inactive in the other large screens. Unless noted, the call rests on the fitted dose curve; in most records, active means well fitted curve in the direction sought with a large enough effect; inconclusive means small, poorly fitted or top-dose-only effect, or another doubt; inactive means no such curve, though single readings can be large; an effect the other way counts as inactive or inconclusive.

Nc1ccc(N=Nc2ccccc2)c2ccccc12	L3MBTL1 block 31.6µM
COc1cccc(/C=N/NC(=O)Cn2nc(C)c([N+](=O)[O-])c2C)c1O	KDM4E inh 11.2µM (no result: GoLoco inh red)
COc1ccc(/C=N/Nc2nc(-c3cccnc3)nc3ccccc23)cc1OC	KDM4E inh inconclusive, RECQ1 helicase 20µM
CN(C)c1ccc(P(=O)(OC2CCCCC2)C(O)c2ccncc2)cc1 (stereo not drawn)	KDM4E inh 22.4µM
CC(=O)n1cc([C@@H]2C=C(C(=O)NCc3ccccc3)O[C@H](OCc3ccc(CO)cc3)C2)c2ccccc21	KDM4E inh 10µM (no result: L3MBTL1 block)
Cc1cccc(C2=N[C@@H](Cc3ccccc3)CO2)c1	none (no result: L3MBTL1 block, KDM4E inh)
COc1ccc(C2C3C=CCC(c4cccc(/C=C/c5ccccc5)c4)C3C(=O)N2Cc2ccccc2)cc1Cl (stereo not drawn)	none (no result: L3MBTL1 block, KDM4E inh, GoLoco inh red)
CCCCN(C(=O)c1cccc(-n2cccc2)c1)c1c(N)n(CCCC)c(=O)[nH]c1=O	L3MBTL1 block inconclusive (no result: BLM inh, KDM4E inh, GoLoco inh red, RECQ1 helicase)
CC(=O)NC(c1ccccc1)c1cc([N+](=O)[O-])c2cccnc2c1O (stereo not drawn)	L3MBTL1 block 7.1µM, KDM4E inh 16µM
O=C(CSc1nnnn1-c1ccccc1)Nc1ccc(N2CCOCC2)c(Cl)c1	GoLoco inh red 7.1µM (no result: L3MBTL1 block)
COc1cccc(/C=N/NC(=O)c2ccc3nc[nH]c3c2)c1O	KDM4E inh 10µM
Cc1ccc(CSCC(Nc2ccc(C(=O)O)cc2[N+](=O)[O-])C(=O)O)cc1 (stereo not drawn)	none (no result: L3MBTL1 block)
Nc1nnc(CC(=O)N/N=C/c2cccc([N+](=O)[O-])c2)s1	none
N#Cc1cccc(-c2noc(-c3ccccc3F)n2)c1	none (no result: L3MBTL1 block, BLM inh, KDM4E inh, GoLoco inh red, RECQ1 helicase)
O=c1oc(-c2ccco2)nc2ccccc12	KDM4E inh inconclusive
CC1=C(c2ccc(C)c(C)c2)S(=O)(=O)N=C1N1CCN(c2cccc(C)c2)C(C)C1 (stereo not drawn)	none (no result: APEX1 inh, L3MBTL1 block, KDM4E inh, GoLoco inh red, RECQ1 helicase)
CC(=O)c1cc(CN2C(=O)c3ccccc3C2=O)cs1	none
C=CCSC1=N/C(=C\c2cc(OCC)c(OC(C)=O)c([N+](=O)[O-])c2)C(=O)S1	APEX1 inh inconclusive, L3MBTL1 block 1.41µM
Cn1cc(S(=O)(=O)N2CCCCCC2)cc1C(=O)NCc1ccc(F)cc1	none (no result: APEX1 inh, L3MBTL1 block, KDM4E inh, GoLoco inh red, RECQ1 helicase)
O=C(C1=C[C@H](c2ccccc2)C[C@H](OCc2ccc(CO)cc2)O1)N1CCN(Cc2ccccc2)CC1	KDM4E inh 20µM
O=C(CSc1cccc2cccnc12)Nc1cccc(S(=O)(=O)N2CCOCC2)c1	KDM4E inh inconclusive
CCOc1ccc(Cl)cc1C1CC(=O)Nc2cc(OC)c(OC)c(OC)c21 (stereo not drawn)	none (no result: APEX1 inh, L3MBTL1 block, KDM4E inh, GoLoco inh red, RECQ1 helicase)
Cc1cc2c(NC(=O)Nc3ccc(C(C)(C)C)cc3)cccc2nn1	KDM4E inh inconclusive
CN(/N=C/c1cc(Cl)cc(Cl)c1O)C(=S)NC(C)(C)C	KDM4E inh 31.6µM
COc1cc(/C=N\NC(=O)c2ccc(Cn3nc([N+](=O)[O-])c(Cl)c3C)o2)ccc1O	none (no result: L3MBTL1 block)
CCc1nn(CC(=O)NCCc2ccc(OC)cc2OC)c(=O)c2cc3sccc3n12	none (no result: APEX1 inh, L3MBTL1 block, KDM4E inh, GoLoco inh red, RECQ1 helicase)
CC(C)C(=O)NC(c1ccccc1)c1cc([N+](=O)[O-])c2cccnc2c1O (stereo not drawn)	L3MBTL1 block 10µM, KDM4E inh inconclusive
